Assay results: PubChem BioAssay
Entries with a potency or affinity are not part of this list. Activity calls are given as the source filed them. Unless noted, no rule for the calls is given here.

target: Calcium-dependent protein kinase 1 (Plasmodium falciparum (isolate 3D7)) (UniProt P62344); assay: PfCDPK1 kinase inhibitors, biochemical, TCAMS library (AID 1159585; cut-off not given, nearly all actives have IC50 up to about 0.98 µM;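 also: inhibitors leave more ATP so luminescence rises with inhibition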); conditions: recombinant PfCDPK1, Kinase-Glo ATP depletion luminescence
Sequence (P62344 whole entry, looked up): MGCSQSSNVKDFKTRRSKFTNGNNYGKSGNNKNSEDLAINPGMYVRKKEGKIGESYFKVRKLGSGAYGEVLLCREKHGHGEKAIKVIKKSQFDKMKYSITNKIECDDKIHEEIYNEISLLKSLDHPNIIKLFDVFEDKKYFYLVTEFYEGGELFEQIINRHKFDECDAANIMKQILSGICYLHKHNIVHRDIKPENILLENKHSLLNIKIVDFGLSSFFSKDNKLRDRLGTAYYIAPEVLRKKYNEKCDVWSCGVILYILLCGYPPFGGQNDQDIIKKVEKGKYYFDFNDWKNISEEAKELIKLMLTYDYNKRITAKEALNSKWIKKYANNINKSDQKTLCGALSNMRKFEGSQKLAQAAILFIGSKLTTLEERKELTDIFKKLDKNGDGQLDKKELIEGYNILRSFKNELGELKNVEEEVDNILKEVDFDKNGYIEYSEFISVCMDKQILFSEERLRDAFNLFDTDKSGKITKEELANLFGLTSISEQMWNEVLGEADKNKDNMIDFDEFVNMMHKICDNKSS

| SMILES | outcome |
| --- | --- |
| CN(c1ccc2c(c1)nc(Nc1ccc(Cl)cc1)n2C)c1ccnc(Nc2ccc(CS(C)(=O)=O)cc2)n1 | inactive |
| COc1ccc(Nc2nc(C)cc(NCc3ccc(-c4c(C)noc4C)cc3)n2)cc1 | inactive |
| CCCCCCN1CCCN(Cc2ccc(C(=O)Nc3ccc(CCC)cc3)cc2)CC1 | inactive |
| COc1cc2nc(Nc3ccc(Oc4ccccc4)cc3)nc(Nc3ccc(Oc4ccccc4)cc3)c2cc1OC | inactive |
| CN1CCCC(CN2CCN(Cc3cccc(-c4ccc(-c5nc6ccccc6[nH]5)cc4)c3)CC2)C1 (stereo not given) | inactive |
| COc1ccc2ncc(F)c(CCN3C[C@H](CNCc4ccc5c(c4)OCCO5)[C@H](O)C3)c2n1 | inactive |
| COc1ccc(CNC(=O)c2cnc3cc(-c4c(C)noc4C)ccc3c2Nc2ccccc2C(C)(C)C)cc1 | inactive |
| CC(O)C1CCCCN1C(=O)c1cccc(-c2ccc(-c3nc4ccccc4[nH]3)s2)c1 (stereo not given) | inactive |
| CC(C)(CN1CCCC1)CN(Cc1ccc(-c2ccc(C(F)(F)F)cc2)cc1)C(=O)Cn1c(CCc2cccc(F)c2F)nc(=O)c2ccccc21 | inactive |
| CC(CN(C)C)C(=O)Nc1ccc(-c2cccc(-c3nc4ccc(C(F)(F)F)cc4[nH]3)c2)cc1 (stereo not given) | inactive |
| Cc1[nH]c(C)c(-c2ccc(Oc3ccc(O)cc3)cc2)c(=O)c1Cl | inactive |
| Cc1cccc2[nH]c(-c3ccc(-c4cccc(CNCc5cccc(N)c5)c4)cc3)nc12 | inactive |
| COc1ccc2nccc(NCC3(O)CCC(NCc4ccc5c(n4)NC(=O)CS5)CC3)c2n1 (stereo not given) | inactive |
| Cc1cc2cc(-c3ccc(CN)cc3)ccc2nc1N | inactive |
| N#Cc1cccc(CN2CCCN(c3ccc(NC(=O)c4cccs4)cc3)CC2)c1 | inactive |
| Cc1[nH]nc2cc(F)c(-c3cc(OC[C@@H](N)Cc4ccccc4)cnc3-c3ccoc3)cc12 | inactive |
| CC(Oc1c(C2CCN(CCCCNC(=O)c3ccc(-c4ccc(C#N)cc4)cc3)CC2)ccc2c1CCCC2)C(N)=O (stereo not given) | inactive |
| CCCCOc1ccc(CNCCCCCCNCc2ccc(OCCCC)c3ccccc23)c2ccccc12 | inactive |
| O=C(NC1CCN(Cc2ccccc2)CC1)c1ccc(-c2nc3cc4ccccc4cc3[nH]2)s1 | inactive |
| CC1(C)N=C(N)NC(NOCC=Cc2ccccc2)=N1 | inactive |

| SMILES | outcome |
| --- | --- |
| CC(NCC(O)Cn1c2ccccc2c2ccccc21)c1ccccc1 (stereo not given) | inactive |
| O=C(Nc1ccc2oc(-c3ccc(Br)cc3)nc2c1)c1ccc([N+](=O)[O-])o1 | inactive |
| CCCCCCN(CCCCCC)CC(O)c1c(OC)ccc2ccccc12 (stereo not given) | inactive |
| COc1ccc(C2CC(=O)C3=C(C2)NC(C)=C(C(=O)OC(C)C)C3c2c(F)cccc2Cl)cc1OC (stereo not given) | inactive |
| Nc1nc(N)c2cc3ccc(OCc4ccccc4)cc3nc2n1 | inactive |
| CN(CCc1ccccn1)c1cccc2c1nc(-c1cccnc1)n2CCNCc1ccccc1 | inactive |
| O=C(NCC1CN(Cc2ccc(N3CCCC3)o2)CCCO1)c1ccc2c(c1)OCO2 (stereo not given) | inactive |
| COc1cc2ncnc(Nc3ccc4nc(Cc5ccccc5)[nH]c4c3)c2cc1OC | inactive |
| O=C(Nc1ccc(S(=O)(=O)N2CCCCCC2)cc1)c1cc(-c2ccccc2O)n[nH]1 | inactive |
| Cc1cccc2[nH]c(-c3ccc(-c4ccc(NC(=O)Nc5ccc(Cl)c(Cl)c5)cc4)cc3)nc12 | inactive |
| O=C(C=Cc1ccc(-c2nc3ccccc3[nH]2)cc1)NC1CCN(Cc2ccccc2)CC1 | inactive |
| O=C(NCC1CCN(Cc2cccc(C(F)(F)F)c2)C1)c1cc(-c2cccc(C(F)(F)F)c2)cs1 (stereo not given) | inactive |
| O=C(CN1CCCCC1)Nc1ccc(Nc2nccc(NCC(O)c3ccccc3)n2)cc1 (stereo not given) | inactive |
| NC(=O)c1cnc2cc(-c3ccoc3)ccc2c1Nc1ccc(NC(=O)Nc2ccccc2Cl)cc1 | inactive |
| Cc1ccc(-n2nc3ccc(NC(=O)c4ccc([N+](=O)[O-])o4)cc3n2)cc1C | inactive |
| CCCCc1ccc(-c2c(N)nc(N)nc2CC)cc1 | inactive |
| CCCCOc1ccc(/C=C/c2ccc(-c3c(C)[nH]c(C)c(Cl)c3=O)s2)cc1 | inactive |
| COc1ccc(C(C(=O)NC2CCN(C[C@H](O)c3ccnc4ccc(OC)cc34)CC2)N2CCN(c3ccc(Cl)c(Cl)c3)CC2)cc1 (stereo not given in full) | inactive |
| Nc1nccc2ccc(-c3ccsc3)cc12 | inactive |
| Cc1cccc2[nH]c(-c3cccc(-c4cccc(NC(=O)c5cncn5C)c4)c3)nc12 | inactive |

target: Plasmodium falciparum protein kinase 6 (PK6, PF3D7_1337100) (UniProt Q8IDW1); assay: PfPK6 kinase inhibitors, biochemical, TCAMS library (AID 1159586); conditions: recombinant PfPK6, Kinase-Glo ATP depletion luminescence
Sequence (Q8IDW1 1-305): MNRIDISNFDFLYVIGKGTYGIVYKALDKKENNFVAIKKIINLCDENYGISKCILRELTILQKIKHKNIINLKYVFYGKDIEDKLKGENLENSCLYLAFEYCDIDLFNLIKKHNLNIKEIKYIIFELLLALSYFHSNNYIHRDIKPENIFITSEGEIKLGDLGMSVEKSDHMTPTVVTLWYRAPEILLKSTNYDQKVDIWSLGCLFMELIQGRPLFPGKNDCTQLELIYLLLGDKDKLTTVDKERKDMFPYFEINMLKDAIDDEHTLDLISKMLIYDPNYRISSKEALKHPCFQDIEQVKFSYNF

| SMILES | outcome |
| --- | --- |
| CN(c1ccc2c(c1)nc(Nc1ccc(Cl)cc1)n2C)c1ccnc(Nc2ccc(CS(C)(=O)=O)cc2)n1 | inactive |
| COc1ccc(Nc2nc(C)cc(NCc3ccc(-c4c(C)noc4C)cc3)n2)cc1 | inactive |
| CCCCCCN1CCCN(Cc2ccc(C(=O)Nc3ccc(CCC)cc3)cc2)CC1 | inactive |
| COc1cc2nc(Nc3ccc(Oc4ccccc4)cc3)nc(Nc3ccc(Oc4ccccc4)cc3)c2cc1OC | inactive |
| CN1CCCC(CN2CCN(Cc3cccc(-c4ccc(-c5nc6ccccc6[nH]5)cc4)c3)CC2)C1 (stereo not given) | inactive |
| COc1ccc2ncc(F)c(CCN3C[C@H](CNCc4ccc5c(c4)OCCO5)[C@H](O)C3)c2n1 | inactive |
| COc1ccc(CNC(=O)c2cnc3cc(-c4c(C)noc4C)ccc3c2Nc2ccccc2C(C)(C)C)cc1 | inactive |
| CC(O)C1CCCCN1C(=O)c1cccc(-c2ccc(-c3nc4ccccc4[nH]3)s2)c1 (stereo not given) | inactive |
| CC(C)(CN1CCCC1)CN(Cc1ccc(-c2ccc(C(F)(F)F)cc2)cc1)C(=O)Cn1c(CCc2cccc(F)c2F)nc(=O)c2ccccc21 | inactive |
| CC(CN(C)C)C(=O)Nc1ccc(-c2cccc(-c3nc4ccc(C(F)(F)F)cc4[nH]3)c2)cc1 (stereo not given) | inactive |
| Cc1[nH]c(C)c(-c2ccc(Oc3ccc(O)cc3)cc2)c(=O)c1Cl | inactive |
| Cc1cccc2[nH]c(-c3ccc(-c4cccc(CNCc5cccc(N)c5)c4)cc3)nc12 | inactive |
| COc1ccc2nccc(NCC3(O)CCC(NCc4ccc5c(n4)NC(=O)CS5)CC3)c2n1 (stereo not given) | inactive |
| Cc1cc2cc(-c3ccc(CN)cc3)ccc2nc1N | inactive |
| N#Cc1cccc(CN2CCCN(c3ccc(NC(=O)c4cccs4)cc3)CC2)c1 | inactive |
| Cc1[nH]nc2cc(F)c(-c3cc(OC[C@@H](N)Cc4ccccc4)cnc3-c3ccoc3)cc12 | inactive |
| CC(Oc1c(C2CCN(CCCCNC(=O)c3ccc(-c4ccc(C#N)cc4)cc3)CC2)ccc2c1CCCC2)C(N)=O (stereo not given) | inactive |
| CCCCOc1ccc(CNCCCCCCNCc2ccc(OCCCC)c3ccccc23)c2ccccc12 | inactive |
| O=C(NC1CCN(Cc2ccccc2)CC1)c1ccc(-c2nc3cc4ccccc4cc3[nH]2)s1 | inactive |
| CC1(C)N=C(N)NC(NOCC=Cc2ccccc2)=N1 | inactive |

| SMILES | outcome |
| --- | --- |
| CC(NCC(O)Cn1c2ccccc2c2ccccc21)c1ccccc1 (stereo not given) | inactive |
| O=C(Nc1ccc2oc(-c3ccc(Br)cc3)nc2c1)c1ccc([N+](=O)[O-])o1 | inactive |
| CCCCCCN(CCCCCC)CC(O)c1c(OC)ccc2ccccc12 (stereo not given) | inactive |
| COc1ccc(C2CC(=O)C3=C(C2)NC(C)=C(C(=O)OC(C)C)C3c2c(F)cccc2Cl)cc1OC (stereo not given) | inactive |
| Nc1nc(N)c2cc3ccc(OCc4ccccc4)cc3nc2n1 | inactive |
| CN(CCc1ccccn1)c1cccc2c1nc(-c1cccnc1)n2CCNCc1ccccc1 | inactive |
| O=C(NCC1CN(Cc2ccc(N3CCCC3)o2)CCCO1)c1ccc2c(c1)OCO2 (stereo not given) | inactive |
| COc1cc2ncnc(Nc3ccc4nc(Cc5ccccc5)[nH]c4c3)c2cc1OC | inactive |
| O=C(Nc1ccc(S(=O)(=O)N2CCCCCC2)cc1)c1cc(-c2ccccc2O)n[nH]1 | inactive |
| Cc1cccc2[nH]c(-c3ccc(-c4ccc(NC(=O)Nc5ccc(Cl)c(Cl)c5)cc4)cc3)nc12 | inactive |
| O=C(C=Cc1ccc(-c2nc3ccccc3[nH]2)cc1)NC1CCN(Cc2ccccc2)CC1 | inactive |
| O=C(NCC1CCN(Cc2cccc(C(F)(F)F)c2)C1)c1cc(-c2cccc(C(F)(F)F)c2)cs1 (stereo not given) | inactive |
| O=C(CN1CCCCC1)Nc1ccc(Nc2nccc(NCC(O)c3ccccc3)n2)cc1 (stereo not given) | inactive |
| NC(=O)c1cnc2cc(-c3ccoc3)ccc2c1Nc1ccc(NC(=O)Nc2ccccc2Cl)cc1 | inactive |
| Cc1ccc(-n2nc3ccc(NC(=O)c4ccc([N+](=O)[O-])o4)cc3n2)cc1C | inactive |
| CCCCc1ccc(-c2c(N)nc(N)nc2CC)cc1 | inactive |
| CCCCOc1ccc(/C=C/c2ccc(-c3c(C)[nH]c(C)c(Cl)c3=O)s2)cc1 | inactive |
| COc1ccc(C(C(=O)NC2CCN(C[C@H](O)c3ccnc4ccc(OC)cc34)CC2)N2CCN(c3ccc(Cl)c(Cl)c3)CC2)cc1 (stereo not given in full) | inactive |
| Nc1nccc2ccc(-c3ccsc3)cc12 | inactive |
| Cc1cccc2[nH]c(-c3cccc(-c4cccc(NC(=O)c5cncn5C)c4)c3)nc12 | inactive |
